Sampled rows, rich in hits. Any-hit rate of the full collection: about 1.2%.
Avidin bead fluor: avidin bead compound fluorescence profile; fluorescence (KMESF) at 10 µM; Avidin beads, compound fluorescence 488/530 nm, flow cytometry; hits give high values; 220,000 compounds, 0.38% hits; AID 1775; in the data active = fluorescence above about 47
GSH bead fluor: compound fluoresces at 488/530 nm on GSH beads. GSH beads flow cytometry, compound fluorescence 488/530 nm; hits give high values. fluorescence (KMESF) at 10 µM. 190,000 compounds, 0.25% hits; in the data active = fluorescence above about 89;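 also: glutathione beads carrying GST-tagged Bcl family fusion proteins plus one bare bead set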
RGS8-Gao: regulators of human RGS8-Galphao interaction; P09471; 220,000 compounds, 0.34% hits; response (percent of control binding), % at 10 µM; multiplexed bead flow cytometry, RGS8-Galphao binding; actives lie on both sides; in the data active = response below about 60% or above about 140%; inactive = in between;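 also: Galphao activated as the GDP aluminium fluoride complex binding bead-coupled RGS8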
Target sequence (P09471 whole entry, looked up): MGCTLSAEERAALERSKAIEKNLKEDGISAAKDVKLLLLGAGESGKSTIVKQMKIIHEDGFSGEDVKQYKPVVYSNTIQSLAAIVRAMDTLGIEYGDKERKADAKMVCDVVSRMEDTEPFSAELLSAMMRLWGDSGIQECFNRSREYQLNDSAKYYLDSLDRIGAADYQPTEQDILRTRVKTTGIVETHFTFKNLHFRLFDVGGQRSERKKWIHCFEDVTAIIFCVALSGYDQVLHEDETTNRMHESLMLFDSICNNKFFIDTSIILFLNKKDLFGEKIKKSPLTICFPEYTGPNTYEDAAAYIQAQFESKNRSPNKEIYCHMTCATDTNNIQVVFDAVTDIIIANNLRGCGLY
RGS4-Gao reg: human RGS4-Galphao interaction regulation; AID 1415; 220,000 compounds, 0.33% hits; P09471; Multiplexed bead flow cytometry, RGS4-Galphao binding; actives lie on both sides; binding response (% of control), % at 10 µM; in the data active = binding response below about 49% or above about 150%; inactive = in between;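 also: fluorescent Galphao activated with aluminum fluoride binding bead-coupled RGS4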
RGS7-Gao: modulates binding of RGS7 to human Galphao | AID 1439 | binding response (% of control), % at 10 µM | P09471 | Multiplexed bead flow cytometry; actives lie on both sides | 220,000 compounds, 0.35% hits; in the data active = binding response below about 49% or above about 150%; inconclusive = no clear call, values can overlap the other calls; inactive = in between;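 also: fluorescent Galphao held in activated GDP-AlF4 state binding bead-coupled RGS7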
RGS16-Gao: modulates binding between human RGS16 and Galphao; O15492+P09471; bead-based flow cytometry RGS16-Galphao binding, fluorescence; actives lie on both sides; binding response (% of control), % at 10 µM; 220,000 compounds, 0.38% hits; AID 1441;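 also: Galphao activated by GDP with aluminum fluoride before binding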
RGS4-Gao HTS: RGS4-Galphao interaction regulator (human) | shares compounds with RGS16-Gao | RGS4–Galpha-o binding response, % at 10 µM | AID 1504 | multiplexed bead flow cytometry, RGS–Galpha-o binding | 1,600 compounds, 99% hits;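 also: fluorescently labeled Galpha-o bound to GDP with aluminium fluoride binding biotinylated RGS beads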
Target sequence (P09471 whole entry, looked up): as above
Target sequence (P49798 whole entry, looked up): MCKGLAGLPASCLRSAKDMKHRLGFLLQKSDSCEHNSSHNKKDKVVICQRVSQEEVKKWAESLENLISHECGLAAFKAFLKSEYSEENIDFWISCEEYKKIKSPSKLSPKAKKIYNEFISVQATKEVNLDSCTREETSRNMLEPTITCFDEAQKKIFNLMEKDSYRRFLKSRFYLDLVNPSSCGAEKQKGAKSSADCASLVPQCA
Biotin-avidin: interferes with biotinylated probe binding to avidin beads. shares compounds with RGS16-Gao. 1,700 tested, under 10 active. streptavidin beads, fluorescein-biotin binding, flow cytometry. AID 1783. inhibition, % at 10 µM;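 active = inhibition above 50%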;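 also: median green fluorescence of gated singlet beads compared with DMSO control wells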
RGS8-Gao confirm: confirmation of regulators of human RGS8-Galphao interaction | shares compounds with RGS16-Gao | bead-based flow cytometry RGS8-Galphao binding, fluorescence; actives lie on both sides | binding response (% of control), % at 10 µM | 1,700 compounds, 3% hits | AID 1836; in the data active = binding response below about 72% or above about 130%; inactive = in between;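 also: Galphao activated as GDP AlF4 complex before binding bead RGS8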
RGS7-Gao single: RGS7-Galphao interaction regulation, single point confirmation; shares compounds with RGS16-Gao; bead-based flow cytometry RGS7-Galphao binding; actives lie on both sides; response (percent of control binding), % at 10 µM; 1,700 compounds, 7.8% hits; in the data active = response below about 75% or above about 130%; inactive = in between;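 also: fluorescent Galphao activated with GDP and aluminum fluoride binding bead-coupled RGS7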
RGS16-Gao single: RGS16-Galphao interaction regulation, single point confirmation | shares compounds with RGS16-Gao | bead-based flow cytometry, RGS16-Galphao binding; actives lie on both sides | response (% of control binding), % at 10 µM | 1,700 compounds, 4% hits | AID 1838; in the data active = response below about 74% or above about 130%; inactive = in between;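 also: Galphao activated as the GDP aluminium fluoride complex binding bead-coupled RGS16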
RGS4-Gao confirm: RGS4-Galphao interaction regulation, single point confirmation. shares compounds with RGS16-Gao. RGS4-Galphao binding, multiplexed bead flow cytometry; actives lie on both sides. binding response (% of control), % at 10 µM. 1,700 compounds, 4% hits. AID 1840; in the data active = binding response below about 74% or above about 130%; inactive = in between
RGS19-Gao single: RGS19-Galphao interaction regulation, single point confirmation | shares compounds with RGS16-Gao | bead-based flow cytometry RGS19-Galphao binding; actives lie on both sides | response (percent of control binding), % at 10 µM | 1,700 compounds, 5% hits | AID 1841; in the data active = response below about 50% or above about 160%; inactive = in between
Hits are given with their value; n = inactive; u = inconclusive; x = no result given; [ ] = dose if it differs, or a comment. Unless noted, no rule for the calls is given here.

SMILES	Avidin bead fluor	GSH bead fluor	RGS8-Gao	RGS4-Gao reg	RGS7-Gao	RGS16-Gao	Biotin-avidin	RGS8-Gao confirm	RGS7-Gao single	RGS16-Gao single	RGS4-Gao confirm	RGS19-Gao single	others
COc1ccc(N(C)C(=O)c2oc(=O)c3ccccc3c2-c2ccc(C)cc2)c(OC)c1	n	x	n	n	u	n	x	x	x	x	x	x
CCC(=O)N1CCN(c2ccc(NC(=O)c3ccc4c(c3)OCCO4)cc2)CC1	n	n	n	n	n	n	x	x	x	x	x	x
O=C(COc1ccc2ccccc2c1)NCCNC(=O)COc1ccc2ccccc2c1	n	n	n	n	n	n	x	x	x	x	x	x
CCN(C(=O)CSc1ccc2ccccc2n1)C1CCS(=O)(=O)C1 (stereo not drawn)	n	n	n	n	n	n	x	x	x	x	x	x
Cn1c(=O)[nH]c(NC2CCCCC2)c(N=O)c1=O	n	n	n	n	n	n	x	x	x	x	x	x
CC(NC(=O)c1cnccn1)c1ccc(S(N)(=O)=O)cc1 (stereo not drawn)	n	x	n	n	u	n	x	x	x	x	x	x
COCCCNC(=O)COc1ccc(S(=O)(=O)NCc2ccccc2)cc1Cl	n	n	407.2[activator]	314.2[activator]	274.6[activator]	n	n	n	n	n	n	n
COc1ccccc1NC(=O)Cn1cnc2c(nnn2-c2ccc(C)cc2)c1=O	n	n	n	n	154.1[activator]	n	n	n	n	n	n	n	RGS4-Gao HTS=104.3
CCOC(=O)C1CCN(C(=O)CSc2ccc(Cl)cc2)CC1	n	n	49	49	n	8.3	n	n	n	n	n	n
COc1ccc(OCCNS(=O)(=O)c2ccccc2)cc1	n	n	n	n	n	n	x	x	x	x	x	x
CCOC(CCc1c(C)nc(NC(C)=O)[nH]c1=O)OCC	n	x	n	n	u	n	x	x	x	x	x	x
COc1cc2c3c(c1OC)C1(C=CC(=O)C=C1)CC3N(C(=O)c1ccccc1)CC2 (stereo not drawn)	120	n	n	n	156[activator]	n	x	x	x	x	x	x	RGS4-Gao HTS=105
C=CCNC(=O)NC(=O)COC(=O)c1ccccc1Sc1ccc(C(F)(F)F)cc1[N+](=O)[O-]	n	n	n	n	n	184.1[activator]	n	n	n	n	n	n	RGS4-Gao HTS=106.1
Cc1ccc(N2CN=c3s/c(=C\c4ccccn4)c(=O)n3C2)cc1	n	n	60	n	48	n	n	n	n	n	n	n	RGS4-Gao HTS=51
CCOc1ccccc1OCCCC(=O)N1CCN(S(=O)(=O)c2cccc(F)c2)CC1	n	n	n	n	n	n	x	x	x	x	x	x
Cc1ccccc1-n1ccnc1SCC(=O)NCc1ccco1	n	n	n	n	n	n	x	x	x	x	x	x
CCCN1CN(c2ccccc2)C(=S)N(c2ccccc2)C1	n	x	n	195.1[activator]	u	n	n	n	n	n	n	n
CC12CCC(C(=O)N(CC3CO3)C1=O)C2(C)C (stereo not drawn)	n	n	n	n	n	n	x	x	x	x	x	x
CCN(CC)CCN1C(=O)c2ccccc2NC1c1ccccc1F (stereo not drawn)	n	n	n	n	n	23	x	x	x	x	x	x	RGS4-Gao HTS=88
COc1cc(NC(=O)c2ccc(COc3ccccc3Br)o2)cc(OC)c1OC	77	n	n	n	n	208[activator]	n	n	n	n	n	n	RGS4-Gao HTS=149
CCCCC(=O)N(Cc1ccc(-c2ccccc2-c2nn[nH]n2)cc1)[C@H](C(=O)O)C(C)C	n	n	n	n	n	n	x	x	x	x	x	x
Cn1cccc1/C=N/NC(=O)c1cccc(OC(F)(F)C(F)F)c1	n	n	n	n	n	n	x	x	x	x	x	x
Cn1c(SCC(=O)c2ccccc2)nnc1-c1cccs1	n	x	n	n	u	n	x	x	x	x	x	x
COc1ccc(-c2nnc(N(C)C(=O)C3CCCO3)s2)cc1 (stereo not drawn)	n	n	n	n	n	n	x	x	x	x	x	x
CCCCNC1CCS(=O)(=O)C1 (stereo not drawn)	x	n	x	x	x	x	n	n	n	n	n	n
SMILES	Avidin bead fluor	GSH bead fluor	RGS8-Gao	RGS4-Gao reg	RGS7-Gao	RGS16-Gao	Biotin-avidin	RGS8-Gao confirm	RGS7-Gao single	RGS16-Gao single	RGS4-Gao confirm	RGS19-Gao single	others
COc1cc(C(=O)O)nc2ccc([N+](=O)[O-])cc12	n	n	n	n	n	n	x	x	x	x	x	x
CNC(=O)c1c(NC(=O)c2cccc(N3C(=O)CCC3=O)c2)sc2c1CCC2	n	x	3.9	-2.7	u	-3.7	n	n	n	n	n	n
CC1(C)NC(=O)N(CC(=O)Nc2nc(-c3ccc(F)cc3)cs2)C1=O	195	n	n	n	216[activator]	n	n	n	69	n	n	49	RGS4-Gao HTS=133
CCOc1ccccc1NC(=S)NCCc1ccccc1	n	n	n	n	u	n	x	x	x	x	x	x
Cc1cc(NC(=O)c2ccccc2)n(C(C)(C)C)n1	n	x	n	n	u	n	x	x	x	x	x	x
CN(c1ccccc1)c1nc2ccsc2c(=O)s1	169	n	n	n	246.9[activator]	n	n	n	n	n	n	n	RGS4-Gao HTS=126.8
CCOC(=O)CSc1nnc(Cn2nnc3ccccc32)n1-c1ccc(F)cc1	n	x	n	n	u	n	x	x	x	x	x	x
NC(=O)CC[C@H](NC(=O)c1ccc(F)cc1)C(=O)OCC(=O)NCc1ccc(F)cc1	n	n	n	n	u	n	x	x	x	x	x	x
CCN(CC)CCn1c2ccccc2c2nc3ccc([N+](=O)[O-])cc3cc21	n	x	n	n	u	n	x	x	x	x	x	x
C[C@H](NC(=O)c1nc[nH]c1C(=O)NCc1ccccc1)C(=O)OC(C)(C)C	n	n	42	39	26	n	n	n	n	n	n	n
CCN(c1ccc(N=Cc2c(O)n(Cc3ccc(OC)cc3)c(=O)c3ccccc23)cc1)C(C)C	n	155	n	n	162.5[activator]	n	n	n	309.2[activator]	193.7[activator]	220.6[activator]	472.9[activator]	RGS4-Gao HTS=123.6
COc1cc(OC)cc(C(=O)NC2=NCCS2)c1	n	n	n	n	n	n	x	x	x	x	x	x
COc1cc(C(=O)NNC(=O)c2ccc(NC(C)=O)cc2)cc(OC)c1OC	n	n	14.5	22.8	16.8	11.4	n	n	209.9[activator]	131.7[activator]	165.1[activator]	255.1[activator]
